In PubChem BioAssay (NCI) one finds growth data, which are given here for 40 molecules.

This is part of a sample that, as a whole, favours compounds with a hit. Of some 83,000 tested, about 20% had one in any assay.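 96-well plates, one dose, 48 hours. Percent growth reported; active if below 10.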 A number with no mark means an inactive call. Calls of active or inactive are those of the source.

For this test, the system named is MDA-MB-468 breast. The test can be described thus: NCI-60 one-dose screen, 48 h (100 = growth as untreated, 0 = no growth, -100 = all killed). The following applies: 10 µM unless noted.
Turning to `Cc1nc(Nc2n[nH]c3c2CN(C(=O)N[C@H](CN(C)C)c2ccccc2)C3(C)C)c2sccc2n1`, the growth is -44.3% (active).

Take `CCN1C(=O)N(CC)C2C1NN=c1s/c(=C\c3ccccc3Br)c(=O)n12` (stereo not given): the growth was 27.5%.

As to `Nc1c(C(=O)Nc2cccc3c2OCCO3)sc2nc3c(cc12)CN(Cc1ccccc1)CC3`, the growth was 38.8%.

Regarding `O=C(/C(=N/O)c1ccccc1)c1ccccc1`, the growth is 93.1%.

On to `C=C[C@H]1CCC/C=C/[C@@H]2C[C@H](O)C[C@H]2[C@H](O)/C=C/C(=O)O1`, for which the growth is -42.7% (active).

With `Cc1ccc2[nH]c(=S)[nH]c(=O)c2c1`, the growth is 102%.

As for `CCCCCCOC(=O)CC1=C(C)/C(=C/c2[nH]c(-c3ccc[nH]3)cc2OC)N=C1C`, the growth is -59.7% (active).

Regarding `N#CC1c2ccccc2C=CN1C(=O)N(c1ccccc1)c1ccccc1` (stereo not given), the growth is 5.11% (active).

In the case of `CCn1c(C)nc2cc(C(N)=O)ccc21`, the growth is 102%.

As for `CCCCCC/C=C1\CCC(CN2CCCC2)C1=O` (stereo not given), the growth was 73.2%.

Turning to `COc1ccc(COC=O)cc1`, the growth is 114%.

Regarding `CS(=O)(=O)Nc1cc(-c2ccc3ncnc(Nc4ccc5[nH]ncc5c4)c3c2)cnc1Cl`, the growth was 16.6%.

Regarding `COc1ccc(C(=O)c2cc(OC)c(OC)c(OC)c2OC)cc1O`, the growth was 29.7%.

For the molecule `CN1C(=O)N(C)C2NC(N/N=C/c3ccccc3)=NC21` (stereo not given), the growth is 95.9%.

As to `O=[N+]([O-])c1ccc(OCCCOc2ccccc2)cc1`, the growth was 104%.

For `CC1C(C)N(C(=O)CCl)c2ccccc2N1C(=O)CCl` (stereo not given), the growth was -69% (active).

`COC(c1ccccc1)C(Br)C(=O)c1ccccc1` (stereo not given): the growth is 94.8%.

For `CCCCCCCC(=O)SCC/C=C/[C@@H]1CC(=O)NCc2nc(co2)C2=N[C@@](C)(CS2)C(=O)N[C@@H](C(C)C)C(=O)O1`, the growth was -0.758% (active).

In the case of `N#Cc1c(-c2ccc(F)cc2)nc(N=Nc2c(O)[nH]c3ccccc23)nc1N1CCOCC1`, the growth is 59.1%.

On to `Brc1ccc(/C=C(/C2=NCCN2)n2ccc3ccccc32)cc1`, for which the growth was 50.8%.

With `Cn1cc(-c2nnc(-c3cn(C)c4ncc(Br)cc34)o2)c2ccccc21`, the growth is 39.3%.

As for `O=C1NN(c2ccccc2)C(c2ccc(Cl)cc2)N2CCC[C@H]12` (stereo not given in full), the growth was 98.7%.

`Cc1cc(C(=O)Nc2cc(Nc3ncccc3-c3ncnc4nc[nH]c34)ccc2F)cc(C(C)(C)C#N)c1`: the growth was 87.7%.

As to `O=C(C(=O)c1cc(Br)ccc1O)c1cc(Br)ccc1O`, the growth was 29.5%.

`O=C1c2cc(Cl)ccc2Oc2cc([N+](=O)[O-])ccc2N1c1ccc(F)cc1F`: the growth was 91.6%.

Turning to `COc1ccc(NC2=C(Br)C(=O)C(C)=C(C)C2=O)cc1`, the growth is -59% (active).

For `O=c1[nH]c2ccccc2n1C1CCN(CCOc2ccccc2)CC1`, the growth is 78.9%.

Regarding `CCCCCCCCn1ccc2cc(NC(=O)Cn3cc(CN4CCCCC4)nn3)ccc21`, the growth is -14.6% (active).

Regarding `CCC12OC(COc3ccccc3)CN1CCN2c1ccccc1` (stereo not given), the growth is 97.4% [100 µM].

Turning to `CCNC(=O)N1CCc2cc(OC)c(OCCc3ccc(OC)c(N)c3)cc2C1c1cc(C)c(C)cc1C` (stereo not given), the growth is 42%.

Consider `COc1ccc(/C=N/Nc2ccnc3cc(Cl)ccc23)cc1Cl`, for which the growth was -71.9% (active).

Take `Nc1ccccc1NC(=O)c1ccc(-n2nc(-c3ccccc3)c3ccccc32)cc1`: the growth was 94.5%.

In the case of `O=C(CN1C(=O)/C(=C\c2ccc(Cl)cc2)SC1=S)Nc1ncc(Cc2ccc(Cl)cc2)s1`, the growth is 108%.

Turning to `O=C(C[N+](=O)[O-])c1ccc(Cl)cc1`, the growth is 112%.

On to `CCCCCC1CCCCN1C(=O)OCC` (stereo not given), for which the growth was 150%.

As for `O=C1/C(=C\c2ccccc2)CN(C(=O)c2ccccc2F)C/C1=C\c1ccccc1`, the growth was -72.4% (active).

For `COc1ccc(-c2ccc(-c3ccc(C(=N)N)s3)s2)cc1Cl`, the growth was -12.5% (active).

`CN(C)C(=O)OCc1nc2c(N3CCOCC3)nc(-c3ccccc3)nc2n1C`: the growth was -61.1% (active).

Consider `O=C(O)CCC(=O)c1ccc(C2CCCCCC2)cc1`, for which the growth is 105%.

Regarding `COC(=O)c1c(C)nc(C)c2c1C(=O)C(Br)=C(NCc1ccccc1)C2=O`, the growth was -21.3% (active).
